The whole screen tested about 400,000 compounds, of which about 13,000 (3.2%) were called active. Where a call stands in place of a potency, no number is given. Another 18% or so got no clear call; they are omitted. The call rests on the fitted dose curve; in most records, active means well fitted cell-killing curve with a large enough effect; inconclusive means small, poorly fitted or top-dose-only effect, or effect the other way; inactive means flat fitted curve, though single readings scatter. The full list was thinned out, with actives kept by preference.
Assay: qHTS assay for MDR1-selective chemotherapeutics: Primary screen using the drug-selected MDR subline cells KB-V1; further: nearly all actives have a fitted effect of over 60% in size
Details: KB-V1 MDR cells viability, CellTiter-Glo, 72 h; series mostly up to 46.1 µM
How it was run: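 Potencies derive from concentration-effect curves fitted to normalized luminescence (CellTiter-Glo) of KB-V1 cells treated for 72 h at 37 degrees C in phenol-red-free DMEM containing 10% FBS.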
Potency means the concentration at half of the fitted maximal effect.

| Structure (SMILES) | Potency |
| --- | --- |
| COc1ccc(S(=O)(=O)N2CCN(CC(=O)N3c4ccccc4CC3C)CC2)cc1OC (centres undefined) | inactive |
| COc1cc(OC)cc(C(=O)N[C@H](C(=O)NNC(=O)c2ccc(Br)cc2)C(C)C)c1 | inactive |
| O=c1c(=O)n(Cc2c(F)cccc2Cl)ccn1Cc1ccccc1 | inactive |
| CCC(C)N1C(=O)S/C(=C/c2ccc(Sc3nc4ccccc4[nH]3)o2)C1=O (centres undefined) | 5.17 µM (active) |
| CCOC(=O)c1c(NC(=O)CSc2cn(CC)c3ccccc23)sc2c1CCC2 | inactive |
| O=C(NCc1ccccc1)C(=O)NCC(c1ccco1)S(=O)(=O)c1ccc(Cl)cc1 (centres undefined) | inactive |
| O=C(NCc1ccccc1)C(c1ccc(F)cc1)N1CCN(C(=O)C2CCCO2)CC1 (centres undefined) | inactive |
| COc1ccc(Cn2cc(C(=O)c3ccc(C)cc3)c(=O)c3cc(OC)c(OC)cc32)cc1 | inactive |
| CCCCC12CN3CC(C)(CN(C1)C3c1ccc(O)c(OC)c1)C2=O (centres undefined) | inactive |
| COC(=O)N/N=C/c1cn(CCCOc2ccc(C)cc2)c2ccccc12 | 18.4 µM (active) |
| CC(C)(C)c1ccc(C(=O)Nc2ccc3c(c2)CCCN3C(=O)c2cccs2)cc1 | 20.6 µM (active) |
| CSCCC(c1nnnn1Cc1ccccc1)N1CCN(C/C=C/c2ccccc2)CC1 (centres undefined) | inactive |
| OC[C@@H]1CN(Cc2cccs2)C[C@H](n2cnc3c(NC4CCCC4)ncnc32)O1 | inactive |
| O=C(CN(c1ccccc1)S(=O)(=O)c1ccc(Cl)cc1)Nc1ccccc1C(=O)N1CCCC1 | 5.8 µM (active) |
| O=C(COC(=O)CCc1c[nH]c2ccccc12)Nc1cccc(Cl)c1 | inactive |
| O=C(CNC(=O)c1cc2c(s1)CCC2)Nc1ccccc1Br | 18.4 µM (active) |
| Cc1ccc(OCc2cc(C(=O)N(C)CCc3ccccc3)no2)cc1C | inactive |
| CCNC(=O)C1(C)CCCN(Cc2noc(-c3ccccc3OC)n2)C1 (centres undefined) | inactive |
| O=C(NCc1ccc2c(c1)OCO2)c1sccc1Br | inactive |
| CCOc1ccccc1NC(=O)Cc1cccs1 | inactive |
| Cc1ccn2c(-c3csc(Nc4ccc(C(=O)O)cc4)n3)c(C)nc2c1 | inactive |
| O=C(CCn1c(SCC(=O)c2ccccc2)nc2ccccc2c1=O)NCc1ccc(F)cc1 | 7.31 µM (active) |
| C[C@H]1CN([C@@H](C)CO)C(=O)CCCn2cc(nn2)CO[C@@H]1CN(C)S(=O)(=O)c1cccs1 | inactive |
| Cc1cc(N2CCN(S(=O)(=O)c3ccc(C)c(C)c3)CC2)c2ccccc2n1 | 3.26 µM (active) |
| O=[N+]([O-])c1cc(S(=O)(=O)N2CCCC2)ccc1NN=C1CCCC1 | 16.4 µM (active) |

| Structure (SMILES) | Potency |
| --- | --- |
| Cc1nnc(C)n1-c1ccc(C(=O)Nc2cccc(Br)c2)cc1 | inactive |
| C#CCN(C[C@H]1[C@H](OC(=O)NC2CCCC2)[C@H](OC(=O)NC2CCCC2)C[C@H]2C(=O)N(c3ccccc3)C(=O)[C@@H]12)S(=O)(=O)c1ccc(C)cc1 | inactive |
| Nc1nc2c(ncn2[C@@H]2O[C@H](CNCc3ccc(OCCCN4CCOCC4)cc3)[C@@H](O)[C@H]2O)c(=O)[nH]1 | inactive |
| Cc1ccc(NC(=O)Cn2cccc2C2=NC(c3ccccc3)CO2)c(C)c1 (centres undefined) | 16.4 µM (active) |
| O=C1c2ccccc2C(=O)N1CCCCCCN1C(=O)c2ccccc2C1=O | inactive |
| COc1cccc(-c2noc(C3CCCN(C(=O)c4ccc(F)cc4)C3)n2)c1 (centres undefined) | inactive |
| COc1ccc(CSc2nc(N3CCOCC3)c3c(c2C#N)CC(C)(C)OC3)cc1 | inactive |
| C(=Nc1ccc(/C=C/c2ccnc3ccccc23)cc1)c1cc2c3c(c1)CCCN3CCC2 | inactive |
| CC(=O)Nc1ccc(Nc2cc(C)nc(Nc3ccc(NC(C)=O)cc3)n2)cc1 | inactive |
| CCn1ncc(C2=NOC(C(=O)Nc3ccccc3C(=O)OC)C2)c1C (centres undefined) | 18.4 µM (active) |
| COc1ccc2[nH]c3c(C)c4cc[n+](C)cc4c(C)c3c2c1 | inactive |
| CN(C)c1ccc(/C=C/c2sc3ccccc3[n+]2C)cc1 | inactive |
| CCCCNC(=O)CSc1nc2ccc(NC(=O)CSc3nnc(N)s3)cc2s1 | inactive |
| Cc1ccc(Cl)cc1-n1ncc2c(N3CCC(C(N)=O)CC3)ncnc21 | inactive |
| Nc1cc(N2CCCCCC2)c2nonc2c1[N+](=O)[O-] | 8.2 µM (active) |
| Cc1cc2nn(-c3ccc(Cl)cc3)nc2cc1NC(=O)C(C)C | inactive |
| COc1ccccc1N1CCN(C2C(=O)c3ccccc3N2C(C)=O)CC1 (centres undefined) | inactive |
| CC1=C(C(=O)N2CCOCC2)CC(CC(=O)NCc2cccc3ccccc23)C(=O)N1CCC1=CCCCC1 (centres undefined) | inactive |
| COC(=O)C[C@H]1C=C[C@@H](NS(=O)(=O)c2ccc(C)cc2)[C@@H](CO)O1 | inactive |
| O=C(COC(=O)c1ccccc1O)NCc1ccco1 | inactive |
| O=C(CCNS(=O)(=O)c1ccc(Br)cc1)NCC1CCCO1 (centres undefined) | inactive |
| COc1cc(NC(=O)c2ccccc2NS(=O)(=O)c2ccc(Cl)s2)cc(OC)c1 | 10.3 µM (active) |
| CC(=O)c1c(C)[nH]c(C(=O)COC(=O)c2cccs2)c1C | inactive |
| O=C(NCCO)c1cccc(-c2cccc3nccn23)c1 | inactive |
| COc1cccc(CNS(=O)(=O)c2ccc3c(c2)CC(C)N3C(=O)C2CCC2)c1 (centres undefined) | inactive |

| Structure (SMILES) | Potency |
| --- | --- |
| Cc1c(CN2CCC(C)CC2)c(=O)n(-c2ccccc2)n1C | inactive |
| Cc1nn(CC(=O)NCc2ccccn2)c(C)c1[N+](=O)[O-] | inactive |
| Cc1cc(C)c2sc(NC(=O)c3ccc(S(=O)(=O)N4CCCC4)cc3)nc2c1 | inactive |
| O=C(c1c(F)cccc1F)N1CCN(S(=O)(=O)c2ccc3c(c2)OCCO3)CC1 | inactive |
| O=C(CN1CCCCC1)Nc1ccccc1C(=O)NC1CC1 | inactive |
| CCn1c(Cc2ccc(OC)cc2)nnc1SCC(=O)Nc1ccc(N2CCOCC2)cc1 | inactive |
| O=C(c1cccs1)C1C(c2ccc(Br)cc2)NC(=S)NC1(O)C(F)(F)F (centres undefined) | 20.6 µM (active) |
| COC(=O)CSc1nc2ccccc2c(=O)n1Cc1ccccc1 | inactive |
| c1ccc(Cc2c(-c3ccco3)nc3c4ccccc4ccn23)cc1 | inactive |
| CC(=O)c1ccc(NC(=O)CCc2nc(-c3ccc(C)cc3)no2)cc1 | inactive |
| CN(C)c1ccnc(Nc2ccc(F)cc2)c1C#N | inactive |
| CCc1nc2nc(C)cc(Nc3ccc(F)c(Cl)c3)n2n1 | inactive |
| O=C(NC1CCCCCC1)C1CCN(C(=O)c2ccc(Cl)cc2)CC1 | 14.6 µM (active) |
| O=C(CN1C(=O)NC(Cc2ccccc2)(Cc2ccccc2)C1=O)NCC1CCCCC1 | 20.6 µM (active) |
| COc1ccc(N2c3ccccc3CN(Cc3ccccc3)[C@@H](C)[C@H]2Cc2ccc(-c3ccccc3)cc2)cc1 | inactive |
| O=C(NCc1cccc(C(F)(F)F)c1)c1ccc2sc(COCCO)nc2c1 | inactive |
| Cc1ccc(Oc2c(C(F)(F)F)oc3c(CN4CCCCC4)c(O)ccc3c2=O)cc1 | inactive |
| O=C(Nc1cccc2ccccc12)c1[nH]c(-c2ccccc2)c2c1C(=O)N(C1CC1)C2=O | inactive |
| N#CCCC(C#N)(c1cccnc1)N1CCOCC1 (centres undefined) | inactive |
| O=C(CNCc1cccs1)Nc1cc(S(=O)(=O)N2CCCC2)ccc1Cl | inactive |
| CCOc1cc(/C=N/O)ccc1OCc1ccccc1F | inactive |
| C=CCn1c(SCC(=O)NCCCO)nc2sc3c(c2c1=O)CCC3 | inactive |
| Nc1nc2c(Br)ccc(Br)c2cc1C(=O)NCCc1ccccc1 | inactive |
| CCn1cc(C(=O)NCCc2ccccc2)c(=O)c2cc(S(=O)(=O)N3CCCCCC3)ccc21 | inactive |
| NC(=O)Cn1cc(/C=N\NS(=O)(=O)c2ccccc2)c2ccccc21 | inactive |

| Structure (SMILES) | Potency |
| --- | --- |
| Cc1nc2ccccn2c(=O)c1NC(=O)c1ccc(Br)o1 | inactive |
| COc1ccc(Br)cc1CN(C)CC(=O)Nc1cc(Cl)cc(Cl)c1 | 7.31 µM (active) |
| COc1ccc(-c2cc3c(c4c2ccn4C)C2CCC3C2)cn1 (centres undefined) | inactive |
| COCCNc1nc(Nc2ccccc2Cl)c2sc(-c3ccccc3)cc2n1 | inactive |
| CN(Cc1cncn1C)c1ncnc2ccc(-c3ccc4c(c3)OCO4)cc12 | inactive |
| O=C(CSc1ncc(CO)n1Cc1ccc(F)cc1)NCc1ccco1 | inactive |
| O=C(Nc1ccccn1)C1CCN(S(=O)(=O)c2ccc3c(c2)OCCO3)CC1 | inactive |
| COc1cccc(C(=O)NC2(C(F)(F)F)C(=O)Nc3c2c(=O)[nH]c(=O)n3-c2ccc(C)cc2)c1 (centres undefined) | inactive |
| CCOc1ccc(N(CC)S(=O)(=O)N2CCCC(C(=O)Nc3ccc(C(C)=O)cc3)C2)cc1 (centres undefined) | inactive |
| COC(C(=O)Nc1ccc(S(=O)(=O)Nc2ccc(C)c(C)c2)cc1)c1ccccc1 (centres undefined) | 20.6 µM (active) |
| COC(=O)[C@H]1C[C@H](OC(=O)NCc2ccccc2)[C@@]2(O)CN(S(=O)(=O)c3ccc(C)cc3)CC2[C@H]1C(=O)OC (some centres undefined) | inactive |
| O=C(CC1C(=O)N(c2ccccc2)C(=O)N1CCc1cccs1)Nc1ccc(F)cc1 (centres undefined) | inactive |
| COc1ccc(C(=O)NC2CC2)cc1OC1CCN(C/C=C/c2ccccc2)CC1 | 16.4 µM (active) |
| CC1(C(=O)NS(=O)(=O)c2cccc(F)c2)CCN1C(=O)c1cccc2ccccc12 (centres undefined) | inactive |
| COc1ccc(-n2c(=O)c3ccccc3n(Cc3ccccc3Cl)c2=O)cc1 | inactive |
| CC(C)CN1C(=O)CN(S(C)(=O)=O)CC1(C)C(=O)NCc1ccccc1 (centres undefined) | inactive |
| Cc1cccc(NC(=O)C2CCN(C(=O)NC3CCCCC3)CC2)c1 | inactive |
| COc1cccc(OCCOc2cccc(/C=N/n3cnnc3)c2)c1 | 18.4 µM (active) |
| Cc1cc(=O)[nH]c(SCC(=O)Nc2ccc(Br)cc2)n1 | inactive |
| CCc1cc2c(N3CCN(c4nnc(CC)s4)CC3)ncnc2s1 | 3.66 µM (active) |
| COc1ccc(-c2c(C)cc3oc(=O)cc(-c4ccccc4)c3c2C)cc1F | inactive |
| CCCCNC(=O)C[C@@H]1C[C@@]2(C(=O)OCC)CCC=C2N(Cc2ccco2)C1=O | inactive |
| COc1ccc(C2CC(c3cccs3)=NN2C(=O)CCC(=O)O)cc1OC (centres undefined) | inactive |
| COCCn1cnnc1SCC(=O)Nc1cccc(S(=O)(=O)N2CCCCC2)c1 | inactive |

Source: PubChem BioAssay AID1347076 (National Center for Advancing Translational Sciences (NCATS), 2019)
